A selection: hits, their analogues and other compounds. The true share with any hit is near 21%.
Shiga inhibitor: blocks Shiga toxin action in Vero cells. Vero cells, Shiga toxin protein synthesis inhibition reporter. inhibition, % at 38.7 µM. 290,000 compounds, 9.2% hits. AID 2315; in the data active = inhibition mostly above about 28%, no sharp cut-off; inactive = mostly below about 43%; also: 0% is about no effect
Pf growth 96h: P. falciparum growth inhibition at 96 hours; 320,000 compounds, 6.9% hits; P. falciparum luciferase reporter growth, 96 h; Potency, µM (doses to about 28.7 µM), without a hit: top-dose activity change, negative = inhibition, usual class: inhibitors; AID 504834; also: potency is read from the fitted curve at half-maximal effect; % is scaled to controls: 0 for no effect and ±100 for the full control effect
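Plates of compound plus infected erythrocytes (2% hematocrit, 0.05% parasitemia final) incubate 96 hours, 37 C, 5% CO2. Detection reagent added; reduced luminescence from the parasites' luciferase reporter flags inhibition.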
Pf growth 48h: P. falciparum growth inhibition at 48 hours (one generation). P. falciparum luciferase growth in erythrocytes, 48 h. 310,000 compounds, 5.9% hits. Potency, µM (series often up to 28.7 µM), inactives show at the highest dose activity change, negative = inhibition, hits mostly inhibitors; also: potency is read from the fitted curve at half-maximal effect; % is scaled to controls: 0 for no effect and ±100 for the full control effect
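Luciferase-expressing P. falciparum in infected erythrocytes (2% hematocrit, 0.1% parasitemia final) in RPMI 1640/0.5% Albumax were exposed to compound for 48 hours at 37 C, 5% CO2; growth read as luminescence.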
CHX counter: counter-screen hit for Shiga toxin inhibitors, cycloheximide; max response, %; 300,000 compounds, 12% hits; cell reporter, cycloheximide protein synthesis inhibition counterscreen; in the data active = max response mostly above about 13%, no sharp cut-off; inactive = mostly below about 14%; also: read at 38.3 µM for the half of the compounds with a filed dose; 0% is about no effect
NS1 function inh: influenza NS1 inhibition. Potency, µM (top dose mostly 46.1 µM), for the others: at the highest dose activity, positive = more growth. 270,000 compounds, 0.4% hits. AID 2326; calls by dose curve; also: potency is read from the fitted curve at half-maximal effect; actives are rising curves; nearly all actives have a fitted effect of over 50% in size
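In this qHTS, NS1 from influenza A is expressed in budding yeast, where it slows growth. Cells are switched from glucose to 2% galactose medium (pH 6.0, -URA), treated with compound, and growth recovery is read at OD600.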
Sm TGR inh: S. mansoni TGR enzyme inhibition | Q962Y6 | purified TGR, DTNB reduction, TNB absorbance 405 nm | Potency, µM (series often up to 114 µM), inactives show at the highest dose activity change, negative = inhibition, hits mostly inhibitors | 360,000 compounds, 3% hits; also: potency is read from the fitted curve at half-maximal effect; % is scaled to controls: 0 for no effect and ±100 for the full control effect; nearly all actives have a fitted effect of over 60% in size
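TGR 20 nM + NADPH 100 uM (dispensed conc.), cpd preinc 15 min RT; start with NADPH (500 uM addition) then DTNB (15 mM addition). Kinetic TNB absorbance, 405 nm filter. Four-parameter Hill fit across titration.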
The depositor's hits bear a star; i = inactive; ? = inconclusive; nt = not tested or not shown. Unless noted, calls follow the shape of the dose curve; as a rule, active = well fitted curve in the direction sought with a large enough effect; inconclusive = small, poorly fitted or top-dose-only effect, or another doubt; inactive = no such curve, though single readings can be large; an effect the other way counts as inactive or inconclusive.

SMILES	Shiga inhibitor	Pf growth 96h	Pf growth 48h	CHX counter	NS1 function inh	Sm TGR inh
CCC(=O)Nc1ccc(C(=O)CSc2nnc(-c3ccccc3F)n2C2CC2)cc1	-13	2.9µM*	2.6µM*	1	15%	4%
Cc1ccc(NC(=O)CSc2nc3c(c(=O)[nH]2)CCC3)c(C)c1	-12	?	20%	-10	0%	15%
O=C(Nc1ccc2c(c1)C(=O)OC2)c1ccc(Cl)cc1Cl	10	55%	36%	16	-10%	5%
CCCCOc1ccc(N2CC(C(=O)NCCc3ccc(OC)c(OC)c3)CC2=O)cc1 (centres undefined)	6	12µM*	-15%	7	nt	-1%
Fc1ccccc1-c1ccc(/C=N/Nc2nc3ccccc3[nH]2)o1	49*	0.93µM*	?	50*	-16%	-1%
O=C(NCC(=O)N1CCCC(C(F)(F)F)C1)c1ccc2ccccc2c1 (centres undefined)	nt	37%	1%	nt	nt	7%
CC(C)c1onc(C(=O)NC(C)c2ccccc2)c1[N+](=O)[O-] (centres undefined)	-3	49%	3%	9	nt	40µM*
CC(On1c(-c2ccccc2)nc2ccc(Cl)cc21)C(=O)O (centres undefined)	56*	15%	14%	28*	0%	nt
CC(Oc1ccc2c3c(c(=O)oc2c1)CCCC3)C(=O)NCCN1CCOCC1 (centres undefined)	-3	9%	12%	3	-2%	5%
O=C1CC(N2CCC(O)CC2)C(=O)N1c1ccc(Br)cc1 (centres undefined)	26	-21%	12%	-2	-185%	56µM*
CC(C)CCNC(=O)C1CCN(C(=O)N2CCOc3ccc(Cl)cc32)CC1	nt	nt	nt	nt	nt	-13%
Cc1ccc2c(=O)cc(C(=O)Nc3ccc(S(=O)(=O)N4CCCCC4C)cc3)oc2c1C (centres undefined)	nt	nt	nt	nt	nt	13%
CC(C)NCC(O)COc1cccc2[nH]ccc12 (centres undefined)	26	0.85µM*	-3%	-3	?	2%
CCOC(=O)CSc1nc2ccc(NC(=O)CSc3nnnn3Cc3ccccc3)cc2s1	-7	3%	-24%	-2	4%	-3%
CCOC(=O)c1sc(N2C(=O)c3oc4cc(C)c(C)cc4c(=O)c3C2c2ccc(C)cc2)nc1C (centres undefined)	nt	nt	nt	nt	nt	20%
Cc1cc(C)c2[nH]c(=O)c(C(c3nnnn3C3CCCC3)N3CCOCC3)cc2c1 (centres undefined)	-15	?	3%	-5	-6%	-11%
NC(=O)C1CC(=O)N(c2ccc(OCc3ccc(Cl)cc3)cc2)C1 (centres undefined)	79*	-61%	166%	50*	-4%	-4%
Cc1c(C(=O)N2CCN(CCc3ccccn3)CC2)oc2ccc(F)cc12	11	29%	18%	8	1%	1%
CCN(CC(=O)NCc1ccc(F)cc1)C(=O)CN1CCN(c2ccc(OC)cc2)CC1	-4	-1%	0%	-2	4%	6%
Cc1ccc(Cn2cccc2/C=C2/C(=N)N3C=CSC3=NC2=O)cc1	-15	6.6µM*	2%	-2	6%	-7%
CCOC(=O)c1ccc(NC(=O)c2ccccc2[N+](=O)[O-])cc1	58*	9%	46%	42*	-6%	-4%
CCNc1nc(NCc2ccccc2)nc(Oc2ccc(=O)[nH]n2)n1	3	-20%	1µM*	0	-1%	2%
CC(C)c1ccc(NC(=O)COc2nncc3ccccc23)cc1	43*	2%	-1%	24*	3%	-12%
CN(C)/C=N/c1ncc(C(=O)c2ccc(Cl)cc2)s1	58*	52%	50%	43*	-2%	6%
C=CCOc1ccc(C(=O)n2cc(C(=O)OC)c3ccccc32)cc1	5	?	22%	14	11%	13%
SMILES	Shiga inhibitor	Pf growth 96h	Pf growth 48h	CHX counter	NS1 function inh	Sm TGR inh
O=[N+]([O-])c1ccc(O)c2ncccc12	-4	9.5µM*	13µM*	-2	-39%	?
CCCOc1cccc(OCCSc2nc(C)cc(=O)[nH]2)c1	31	nt	5%	46*	-2%	0%
Cn1c2ccccc2c(=O)c2c(=O)n(C3CCCCCC3)c(C3CCCCC3)nc21	-13	10µM*	8.3µM*	-6	6%	-3%
O=C(N/N=C/c1ccccc1OC(F)F)NC1CCCCC1	11	?	?	2	1%	9%
CN(Cc1nc(Cc2ccccc2F)no1)[C@@H]1CS(=O)(=O)C[C@H]1O	1	12µM*	34%	0	0%	6%
Cc1cccc(NC(=O)COC(=O)c2cc(C)n(C3CC3)c2C)c1	nt	?	9.3µM*	nt	nt	-30%
CCO[C@@H]1OC(C(=O)NC2CC2)=C[C@H](c2c[nH]c3ccccc23)[C@H]1CCCO	52*	?	-12%	11	-1%	15%
O=C(CSc1ccc(F)cc1)Nc1ccc(N2CCOCC2)cc1	30	106%	25%	27*	-17%	-24%
COc1ccc(Br)cc1CNC(=O)CCc1cn(Cc2ccc(C)cc2)c2ccccc12	nt	nt	nt	nt	nt	6%
COc1cccc(C(=O)O/N=C(\N)Cc2ccc(Cl)cc2)c1	19	139%	10µM*	14	-71%	-2%
COc1cc(OC)c2c(-c3cccc(-c4ccc(OC(F)(F)F)cc4)c3)cc(=O)oc2c1	5	nt	nt	11	nt	nt
COC(=O)c1cc(C)nc2c1C(=O)C(=O)C=C2N1CCOCC1	-25	-2%	13µM*	-6	4%	?
O=C(O)c1cc(=O)[nH]c(SCc2ccccc2)n1	nt	nt	nt	nt	3%	nt
COc1ccccc1C1OC2=C(Nc3ccc([N+](=O)[O-])cc3N2)C1=O (centres undefined)	-3	?	?	-3	-6%	19%
O=C(COc1c(Cl)cc(Cl)cc1Cl)c1ccc(Cl)cc1	-10	12µM*	0%	-1	4%	1%
CSc1ccc(C2N=C(c3ccccc3)NO2)cc1 (centres undefined)	114*	371%	18%	41*	0%	?
CC(=O)Nc1nc(C)cs1	-1	8%	?	11	nt	0%
N#Cc1c(C(F)(F)F)cc(-c2cccs2)nc1SCC(=O)Nc1cccc(C(F)(F)F)c1	nt	nt	nt	nt	nt	-1%
CCOc1ccccc1NC(=S)N1CCN(c2nc(-c3ccc(F)cc3)cs2)CC1	6	18%	?	9	13%	nt
COc1ccc(N2CCN(C(=O)C(=O)c3cn(CC(=O)N4CCCCCC4)c4ccccc34)CC2)cc1	-1	10µM*	?	-2	0%	-26%
CC(=O)Nc1cccc(-n2nnc(SCC(=O)Nc3ccc(F)c(Cl)c3)n2)c1	-8	?	-28%	-1	4%	-17%
COc1ccc(Nc2nc(N)nc(CSC(=S)N3CCN(c4ccccc4)CC3)n2)cc1	-2	12µM*	?	1	18%	-3%
Cc1ccc(SCC(=O)c2cc(C)c(O)c(C)c2)cc1	50*	?	?	17*	-55%	-17%

Source: PubChem BioAssay
